The campaign covered roughly 69,000 compounds. About 8,600 (12%) showed an effect of 50% or more. The sample as a whole holds a higher share of strong results than the screen did.
What follows are molecules tested on Plasmodium berghei (assay: Screen against P. berghei liver stage (PbLuc), transformed with Luciferase, at 10uM). Settings: tested at 10 uM.
Type: functional, HepG2

Row | Structure (SMILES) | INHIBITION
1 | CNC(=O)CS(=O)(=O)C1CCN(S(=O)(=O)c2ccccc2Cl)CC1 | 25.8%
2 | Cc1nccn1-c1cc(CNC(=O)CC2CCCO2)ccn1 (stereo not drawn) | 30.6%
3 | COCC(=O)N1CC(=O)c2sc(Nc3ccc(F)cc3F)nc2C1 | 53%
4 | COCCOC1CCN(C(C(=O)O)c2ccc(F)c(Cl)c2)CC1 (stereo not drawn) | 23.9%
5 | CCCn1c(C)c(CC(=O)N(C)CC(=O)OC)c2c1CC(C)(C)CC2=O | 4.25%
6 | O=C(C1CCOC1)N1C[C@H]2CN(Cc3ccncc3)C(=O)[C@H]2C1 (stereo partly drawn) | -22.2%
7 | Cn1ncc2c1C(COCC1CC1)CN(Cc1ccoc1)C2 (stereo not drawn) | 35.8%
8 | CSCC(=O)N1CCc2nc(C)nc(NCc3ccccc3)c2CC1 | 37.3%
9 | CCn1nc(C)c(CN2CCCC(c3ccc(C(=O)O)cc3)C2)c1C (stereo not drawn) | 62.4%
10 | Cc1cc(C)c(S(=O)(=O)Nc2cccc3c2OCCO3)cc1C(=O)O | 50%
11 | CNc1cncc(C2CCCN2S(=O)(=O)c2cccc(F)c2)n1 (stereo not drawn) | 14.7%
12 | CN1CCOC(CNCC(=O)NCCCc2ccccc2)C1 (stereo not drawn) | -17.8%
13 | Cc1nc(CNC(=O)NC2CCN(c3cccc(Cl)c3)C2)no1 (stereo not drawn) | 56.3%
14 | O=C(NCc1ccccc1)N1CCC(Oc2ncccc2Cl)CC1 | 22.2%
15 | O=C(CSCC1CC1)N1CCCN(c2ccc(F)cc2)CC1 | 59.4%
16 | CC1CN(C)CCN1C(=O)c1cnc2onc(CC(C)(C)C)c2c1 (stereo not drawn) | 53.9%
17 | CCSCC(C)NCc1cn2ccccc2n1 (stereo not drawn) | -20%
18 | CN1CCCC1CNC(=O)CCCOc1cccc(Br)c1 (stereo not drawn) | 9.383%
19 | Cc1nn(CCC(=O)N2CCCC(OCc3cccnc3)C2)c(C)c1C (stereo not drawn) | 41.2%
20 | Fc1ccc(C2CCCN2Cc2nc(Cc3ccccc3F)no2)cc1 (stereo not drawn) | 25.8%

Row | Structure (SMILES) | INHIBITION
21 | COCC(=O)NC1(c2cccc(C(F)(F)F)c2)CCC1 | 38.7%
22 | O=C(c1scc2c1OCCO2)N1CCOC(Cc2ccc(F)cc2)C1 (stereo not drawn) | 0.72%
23 | O=C(Cn1ncc2ccccc21)Nc1ccnn1CC1CCOC1 (stereo not drawn) | 36.5%
24 | COc1ccc(CNC(=O)N2CCOCC2C2CC2)c(C)c1 (stereo not drawn) | 17.4%
25 | CCC(C)NC(=O)c1cc(S(=O)(=O)N2CCCC2)c(C)s1 (stereo not drawn) | 28.3%
26 | CCCN(C)S(=O)(=O)N1CCCC1c1ccco1 (stereo not drawn) | 10.47%
27 | COCC(=O)N1CCCC1c1nc(C)c2c(n1)N(CC(C)C)C(=O)CC2 (stereo not drawn) | -16.9%
28 | Cc1nc(CN2CCCn3c(nc(Cn4cncn4)cc3=O)C2)cs1 | 51.2%
29 | Cc1ccc(CN2CCC3(CCC3NS(=O)(=O)c3ccccc3)CC2)o1 (stereo not drawn) | -12.4%
30 | Cc1oc(-c2nc(C#N)c(NC(C)C)o2)cc1S(=O)(=O)N1CCCCC1 | 60.1%
31 | Cc1ccc(CC(=O)N2CCCC(n3nc(C)cc3C)C2)cn1 (stereo not drawn) | 5.03%
32 | Cc1nn(C)c(Oc2cccc(F)c2)c1NC(=O)C1CCOCC1 | 62.9%
33 | O=C(Nc1ccc(CCN2CCOCC2)cc1)C1CCCC1 | -7.85%
34 | Cc1cccc(NC2CCN(C(=O)Nc3ccc(F)cc3C)CC2)n1 | -0.113%
35 | Cc1nn(C)c2ncnc(NCC(O)CN3CCCCC3)c12 (stereo not drawn) | 7.3%
36 | COc1ncc(NS(=O)(=O)c2cccc(C)c2)c(OC)n1 | 34.6%
37 | CC(C)CC(=O)N[C@H](C)c1c(-c2ccc(Cl)cc2)noc1C(=O)O | 7.5%
38 | Cc1nn(C)c(C)c1CN(C)C1CCN(c2ncnc3[nH]cnc23)CC1 | 48.9%
39 | CC(=O)N1CCC(c2noc(C3CCC(=O)N3)n2)CC1 (stereo not drawn) | 18.4%
40 | COc1cc2nc(NCCN3CCNC3=O)cc(C)c2cc1OC | -13.4%

Row | Structure (SMILES) | INHIBITION
41 | COc1ccccc1CNCc1nn(-c2ccccc2)c2c1CCC2 | 36.8%
42 | Cc1ncnc2c1CCN(Cc1cccs1)CC2 | -33%
43 | COc1ccc(-c2nc(CN3CC(n4cc(C)cn4)C3)no2)cc1 | 90.1%
44 | CC(=O)N1[C@H](CN(C)C)C[C@@H]2CN(C(=O)c3ccsc3)CC[C@@H]21 | -24.5%
45 | Cc1csc(N2CCCN(C(=O)c3ccoc3C)CC2)n1 | 15.3%
46 | N#CCCn1nc(C(F)(F)F)c2c1CCCC2 | 42.6%
47 | CN1CCOC(CNCc2coc(-c3ccccc3Cl)n2)C1 (stereo not drawn) | 16.8%
48 | COCCN(Cc1cccnc1)c1nc(C)nc2oc(C)nc12 | 44.3%
49 | CC(NC(=O)NCCNc1cnccn1)c1cccs1 (stereo not drawn) | -0.847%
50 | CC1CN(Cc2cccc(CN)c2)CCO1 (stereo not drawn) | 59.1%
51 | Cc1ccc(C)c(S(=O)(=O)NC(=O)c2ccc(C)[nH]c2=O)c1 | 52.3%
52 | CN(C)Cc1cn2c(n1)CN(C(=O)Cc1ccsc1)CC2 | -15.6%
53 | Cc1cnn(CCNCc2ccc(OCC(N)=O)cc2)c1 | -41.1%
54 | Cc1cc(C(=O)NCC2OCCc3cn(CC4CC4)nc32)c(C)[nH]1 (stereo not drawn) | 26.5%
55 | COc1ccc(CCNC2CCCN(Cc3noc(C)n3)C2)cc1 (stereo not drawn) | 35.9%
56 | CSc1ccc(NC(=O)Cn2cc(N)cn2)cc1 | -15%
57 | CCOC(=O)N1CCN(c2nc(NCCO)c3ccccc3n2)CC1 | 6.54%
58 | O=C(CO)N1CCCC(N2CCN(c3ccccc3F)CC2)C1 (stereo not drawn) | 65.6%

— ChEMBL document CHEMBL4513216, “Probing the Open Global Health Chemical Diversity Library for Multistage-Active Starting Points for Next-Generation Antimalarials” (ACS Infect Dis, 2020)
